Potency and outcome data for ten compounds are collected here from PubChem BioAssay (Tox21).

Results filed as inconclusive are left out. A number with no mark means an inactive call. Calls of active or inactive are those of the source. Unless noted, the call rests on the fitted dose curve; in most records, active means well fitted curve in the direction sought with a large enough effect in the repeat runs; inconclusive means weak or mixed curves; inactive means no such curve, though single readings can be large; an effect the other way counts as inactive or inconclusive.

The nature of assay [1]: qHTS assay to identify small molecule antagonists of the vitamin D receptor (VDR) signaling pathway - cell viability counter screen (AID 743225). Further: nearly all actives have a fitted effect of over 50% in size. Summed up: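 Cells (VDR-UAS-bla HEK 293T) are plated, rested 4 h at 37C, dosed with compound and 3 nM final 1-alpha,25-dihydroxy vitamin D3, and incubated 16 h. Viability is taken from CellTiter-Glo luminescence in the reporter wells.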
Background: Quantitative high-throughput screening tests each substance at several concentrations.

Assay [2] is described as follows: qHTS assay to identify small molecule agonists of the NFkB signaling pathway (AID 1159509; active means well fitted curve in the direction sought with a large enough effect in the signal ratio in the repeat runs, not every such curve was filed as active; the % refers to the signal ratio; further: series mostly up to about 61 µM). Summed up: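 After overnight attachment, reporter cells received test compounds, DMSO or positive controls and were incubated 5 hr at 37 C. FRET substrate was then added for 1.5 hr at room temperature before dual-emission fluorescence reading.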
Assay [3] is described as follows: qHTS assay to identify small molecule agonists of the NFkB signaling pathway - cell viability counter screen (AID 1159515; calls by dose curve; further: series mostly up to about 61 µM; nearly all actives have a fitted effect of over 55% in size). Summed up: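 Using the same wells as the NFkB reporter read, ME-180 NFkB-bla cells given compounds for 5 hr were assessed for viability via CellTiter-Glo, with luminescence taken after a 30 min room-temperature incubation.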
Assay [4] in a line: qHTS assay to identify small molecule agonists of the endoplasmic reticulum stress response signaling pathway (AID 1159516; active means well fitted activation curve with a large enough effect in the signal ratio in the repeat runs, not every such curve was filed as active; the % refers to the signal ratio). The procedure, abridged: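 An ESRE-bla HeLa cell assay: compounds were pin-transferred from DMSO onto overnight-plated cells and left 5 hr at 37 C. Substrate was then loaded for 2 hr at room temperature before reading fluorescence at 460 nm and 530 nm.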

Assay [5] is described as follows: qHTS assay to identify small molecule agonists of the endoplasmic reticulum stress response signaling pathway - cell viability counter screen (AID 1159517; calls by dose curve;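 further: HeLa cells carrying an ER stress response element beta-lactamase reporter; series mostly up to about 61 µM; nearly all actives have a fitted effect of over 50% in size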). The procedure, abridged: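 Luminescence readout: CellTiter-Glo, 30 min RT, same wells as the ESRE-bla reporter read. HeLa ESRE-bla, 1,500 cells/well, o/n 37 C; cpd 5 hr 37 C/5% CO2.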
Assay [6] can be described thus: qHTS assay to identify small molecule antagonists of the retinoid-related orphan receptor gamma (ROR-gamma) signaling pathway - cell viability counter screen (AID 1159520). Further: nearly all actives have a fitted effect of over 50% in size. Summed up:
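Tet-on ROR gamma CHO cells (1,000/well) were plated 4 hr, given compounds in DMSO for 2 hr at 37 C, then induced with 1 uM final doxycycline for 16 hr. Viability was read as ATP by CellTiter-Glo luminescence after 30 min.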

In assay [7] the target is Nuclear receptor ROR-gamma (Homo sapiens) (UniProt P51449). Kind of assay: qHTS assay to identify small molecule antagonists of the retinoid-related orphan receptor gamma (ROR-gamma) signaling pathway (AID 1159521;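 further: CHO cells with doxycycline inducible ROR-gamma driving an RORE luciferase reporter; top concentration of the series differs between compounds; nearly all actives have a fitted effect of over 50% in size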). Summed up: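 RORγ antagonism is scored from reduced reporter luminescence in Tet-on CHO cells. Induction used 1 uM final doxycycline hyclate for 16 h at 37 C, following a 2 h compound exposure.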

Assay [8] is described as follows: qHTS assay to identify small molecule agonists of the AP-1 signaling pathway - cell viability counter screen (AID 1159525; calls by dose curve; further: nearly all actives have a fitted effect of over 55% in size). Summed up: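 ME-180 AP-1-bla, 2500 cells/well, Opti-MEM + 0.5% dialyzed FBS; overnight 37 °C; cpd 15-pt titration, 5 h 37 °C; CellTiter-Glo 30 min RT; luminescence read; normalised to TOAB and DMSO controls.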
Assay [9] in a line: qHTS assay to identify small molecule agonists of the AP-1 signaling pathway (AID 1159526; calls by dose curve).
Assay [10] concerns the target Retinoic acid receptor RXR-alpha (Homo sapiens) (UniProt P19793). Kind of assay: qHTS assay to identify small molecule agonists of the RXR signaling pathway (AID 1159527; calls by dose curve; further: nearly all actives have a fitted effect of over 35% in size; further: potency means the concentration at half of the fitted maximal effect). Summed up: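 qHTS of the Tox21 10K library in GeneBLAzer RXR-alpha HEK 293T cells carrying a beta-lactamase reporter […]; 16 hr treatment, 9-cis retinoic acid as agonist control, FRET read-out.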

A short description of assay [11]: qHTS assay to identify small molecule agonists of the RXR signaling pathway - cell viability counter screen (AID 1159529). The procedure, abridged:
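Cell viability is measured by CellTiter-Glo luminescence, 30 min at room temperature, in wells already read for beta-lactamase. Engineered HEK 293T cells (RXR-alpha-UAS-bla) are dosed 16 hr at 37 C. Tetraoctyl ammonium bromide serves as positive control.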

Assay [12] in a line: qHTS assay to identify small molecule antagonists of the retinoid acid receptor (RAR) signaling pathway - cell viability counter screen (AID 1159551). Further: nearly all actives have a fitted effect of over 35% in size. The procedure, abridged: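 Retinol-stimulated (1 uM final) C3RL4 cells, compound 6 h, 37 C; readout CellTiter-Glo luminescence (ATP) after 30 min RT incubation.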
A short description of assay [13]: qHTS assay to identify small molecule antagonists of the retinoic acid receptor (RAR) signaling pathway (AID 1159552; further: nearly all actives have a fitted effect of over 50% in size). The procedure, abridged: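 Quantitative HTS in C3RL4 RARE-luciferase reporter cells. Compounds were added with 1 uM (final) retinol; luminescence was read after 6 hr.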
The nature of assay [14]: qHTS assay to identify small molecule agonists of the retinoic acid receptor (RAR) signaling pathway (AID 1159553). Summed up:
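Reporter readout comes from luciferase under RARE control in C3RL4 cells; compound exposure lasts 6 hr at 37 C in 5% CO2, and luminescence is recorded following a 30 min room-temperature incubation with reagent.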

The nature of assay [15]: qHTS assay to identify small molecule antagonists of the estrogen related receptor (ERR) signaling pathway - cell viability counter screen (AID 1224818).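 Further: series mostly up to about 46 µM; viability measured after 17.5 h of compound exposure.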 Summed up: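 After a 6 h pre-incubation, ERR cells were dosed by pin tool with compounds, positive/negative controls or DMSO alone. Following 17.5 h at 37 C and 30 min with CellTiter-Fluor, fluorescence was recorded.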

Assay [16] is described as follows: qHTS assay to identify small molecule antagonists of the estrogen related receptor signaling pathway with the pleiotropic PPARgamma coactivator (PGC) cell viability counter screen (AID 1224822;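 further: series mostly up to about 46 µM; viability read after 17.5 h compound exposure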). Summed up:
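PGC/ERR cells were plated at 2,000 per well and allowed 6 h to settle before compound addition. Following 17.5 h at 37 C, CellTiter-Fluor reagent was added and fluorescence was read 30 min later.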

Chain of Retinoic acid receptor RXR-alpha (Homo sapiens) (P19793 whole entry, looked up): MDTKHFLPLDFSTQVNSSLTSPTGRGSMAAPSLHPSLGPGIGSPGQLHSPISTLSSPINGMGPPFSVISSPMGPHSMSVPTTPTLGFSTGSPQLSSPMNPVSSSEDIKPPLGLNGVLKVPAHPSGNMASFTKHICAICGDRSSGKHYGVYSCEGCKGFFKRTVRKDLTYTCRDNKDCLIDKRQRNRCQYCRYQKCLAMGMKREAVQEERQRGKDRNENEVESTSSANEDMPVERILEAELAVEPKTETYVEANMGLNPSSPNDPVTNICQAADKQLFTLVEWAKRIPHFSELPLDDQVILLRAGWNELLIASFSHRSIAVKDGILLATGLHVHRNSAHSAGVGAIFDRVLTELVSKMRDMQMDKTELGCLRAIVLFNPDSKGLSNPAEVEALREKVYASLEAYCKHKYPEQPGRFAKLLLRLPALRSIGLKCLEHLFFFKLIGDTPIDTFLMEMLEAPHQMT

Regarding `C#CCOC(=O)/C=C(C)/C=C/CC(C)CCCC(C)C` (stereo not drawn), the Potency entry in assay [1], in assay [5], in assay [6], in assay [7], in assay [8] and in assay [11] was “inactive” each time. Also, the Potency result in assay [12] was “inactive”. Moreover, the result in [2], in [3], in [4] and in assay [9] was inactive. In assay [10], the Potency is 49 µM (active).
`ClCCCCCCCl`: the Potency result in assay [1], in [5], in assay [6], in [7], in assay [8] and in assay [10] was “inactive” each time. Further, the Potency entry in [11], in assay [12] and in [13] was “inactive” throughout. Also, the compound was classed as inactive in assay [2], in assay [3], in [4] and in assay [9].
Consider `CC(C)(C)C(=O)Cl`, for which the Potency entry in assay [1], in assay [5], in [6], in assay [7], in assay [10] and in assay [11] was “inactive” in each case. In addition, the Potency result in [12], in assay [13] and in assay [14] was “inactive” in each case. For the same compound, the compound was classed as inactive in assay [2], in [3], in assay [4] and in assay [9].
In the case of `NCCOS(=O)(=O)O`, the Potency entry in assay [1], in [5], in assay [6], in assay [7], in [8] and in assay [11] was “inactive” each time. Moreover, the Potency entry in assay [12], in [13] and in assay [14] was “inactive” each time. Further, the call in [2], in assay [3], in [4] and in [9] was inactive.
As to `NC1(c2ccccc2)CCCCC1`, the Potency result in [1], in [5], in assay [6], in [7], in [10] and in assay [11] was “inactive” throughout. Besides, the Potency result in assay [12], in [13] and in [14] was “inactive” in each case. Further, the compound was called inactive in assay [2], in assay [3], in assay [4] and in assay [9].
For the compound `NNC(N)=O`, the Potency result in [1], in [5], in [6], in assay [7], in [10] and in [11] was “inactive” throughout. The Potency result in assay [12] and in assay [13] was “inactive” in each case. Further, the outcome in [2], in assay [3], in assay [4], in [9], in assay [15] and in [16] was inactive.
Consider `OP(O)c1ccccc1`, for which the Potency result in assay [1], in assay [5], in assay [6], in assay [7], in assay [8] and in assay [11] was “inactive” each time. Further, the Potency entry in assay [12], in assay [13] and in [14] was “inactive” in each case. In addition, the call in assay [2], in assay [3], in assay [4] and in [9] was inactive.
As to `CC(Cl)(Cl)Cl`, the Potency result in assay [1], in assay [5], in [6], in assay [7], in assay [8] and in assay [11] was “inactive” each time. Moreover, the Potency entry in assay [12] and in assay [13] was “inactive” in each case. Moreover, the result in [2], in assay [3], in assay [4] and in assay [9] was inactive.
`N#CN`: the Potency entry in [1], in [5], in [6], in assay [7], in assay [10] and in assay [11] was “inactive” each time. Besides, the Potency result in assay [12], in [13] and in [14] was “inactive” in each case. Also, the call in assay [2], in [3], in assay [4] and in assay [9] was inactive.
`COC(=O)c1ccccc1CS(=O)(=O)NC(=O)Nc1nc(OC)cc(OC)n1`: the compound was classed as inactive in [2], in assay [3], in [4] and in assay [9]. For the same compound, the Potency entry in assay [5], in assay [6], in assay [7], in assay [10], in assay [11] and in [12] was “inactive” each time. For the same compound, the Potency result in assay [13] and in assay [14] was “inactive” throughout.
